Laboratory results reported in PubChem BioAssay (NCATS).
Values joined by “and” are separate entries in the source; they are usually repeats but may differ in a detail not shown here. Equal values may be shown once. A number with no mark means an inactive call. Records with an inconclusive call do not appear. Where a call stands in place of a potency, no number is given. Active and inactive are the calls of the source. Unless noted, calls come from the whole dose curve; as a rule, active = well fitted curve in the direction sought with a large enough effect; inconclusive = small, poorly fitted or top-dose-only effect, or another doubt; inactive = no such curve, though single readings can be large; an effect the other way counts as inactive or inconclusive.

What was measured:
[1] = Cell Viability - MRC5 (AID 434; calls by dose curve;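 note: potency is the fitted concentration of half-maximal effect; potency reflects cytotoxicity seen as loss of intracellular ATP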); conditions: MRC5 lung fibroblast viability, qHTS
How it was run: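 MRC5 normal human lung fibroblasts, 1500 cells/well, exposed to compound for 40 hr at 37 C. Cellular ATP was read by CellTiter-Glo luminescence; data normalized to DMSO and 100 uM tamoxifen, with AC50 from Hill fits.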

[2] = Cell Viability - SK-N-SH (AID 435; calls by dose curve;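 note: potency is the fitted concentration of half-maximal effect; compound exposure lasted 40 h at 37 °C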); conditions: SK-N-SH neuroblastoma cell viability qHTS
How it was run: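 Luminescent ATP signal served as the viability read-out after 40 hours of compound treatment of human neuroblastoma SK-N-SH cells. Concentration-response data, scaled between DMSO and 100 uM tamoxifen, gave AC50 values by standard Hill modeling.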

[3] = Cell Viability - N2a (AID 540); conditions: N2a mouse neuroblastoma cell viability; activity change, negative = cytotoxicity: at 92.2 µM (top of the series); note: nearly all actives have a fitted effect of over 45% in size; note: potency is the fitted concentration of half-maximal effect
How it was run: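 Mouse neuroblastoma N2a cells (1500/well) were preincubated 5 hr at 37 °C, then exposed to compounds for 40 hr at 37 °C in complete medium. Viability was read as intracellular ATP by CellTiter-Glo luminescence; AC50 from Hill fits.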

[4] = Cell Viability - SH-SY5Y (AID 544); conditions: SH-SY5Y neuroblastoma cell viability; viability change, negative = cytotoxic: at 92.2 µM (top of the series); note: nearly all actives have a fitted effect of over 55% in size; note: potency is the fitted concentration of half-maximal effect
How it was run: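 Human neuroblastoma SH-SY5Y cells (1500/well) in complete medium were exposed to compounds for 40 hr at 37 °C; intracellular ATP was then quantified by CellTiter-Glo luminescence after 20 min at room temperature. AC50 came from Hill-equation concentration-response fits.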

[5] = Cell Viability - Renal Proximal Tubule (AID 545); conditions: renal proximal tubule cells viability, primary cells of rat origin; activity change, negative = cytotoxicity: at 91.7 µM (top of the series); note: nearly all actives have a fitted effect of over 40% in size; note: potency is the fitted concentration of half-maximal effect
How it was run: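 Luminescent ATP signal (CellTiter-Glo) served as the viability read-out after 40 hr compound exposure of freshly isolated rat proximal tubule cells at 37 °C. Concentration-dependent ATP loss was fitted with the Hill equation to give AC50.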

[6] = Cellular Toxicity (caspase-3) HepG2 (AID 654); conditions: HepG2 caspase-3 activation, luminescence; series mostly up to 92.2 µM;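 note: cells exposed to compound for 16 hours before reading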
How it was run: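 HepG2 cells (1500/well) in complete medium were treated with compounds for 16 hr at 37 °C. Caspase-3/7 activity was then read as luminescence from peptide-aminoluciferin cleavage. AC50 came from Hill fits, normalized to DMSO and 100 uM tamoxifen.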

[7] = Cellular Toxicity (caspase-3) HUV-EC-C (AID 656); conditions: HUV-EC-C cells, caspase-3 activation (apoptosis); series mostly up to 92.2 µM
How it was run: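 qHTS; HUV-EC-C, 1000 cells/well; 5 hr settle, 16 hr cmpd, 37°C; Caspase-Glo 3/7, 20 min RT; luminescence. Norm: DMSO = 0%, tamoxifen 100 uM = 100%. Hill-fit AC50.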

[8] = Cellular Toxicity (caspase-3) Mesangial (AID 660); conditions: mesangial cells, normalized: DMSO 0%, 100 µM tamoxifen 100%; at 91.7 µM (top of the series);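 note: cells exposed to compound for 16 h before the caspase read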
How it was run: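 Human renal glomerular mesangial cells (1000/well) were treated with compounds for 16 h at 37 °C in complete medium, then caspase 3/7 activity was read by Caspase-Glo luminescence. Data were normalized to DMSO and 100 uM tamoxifen; AC50 from Hill fits.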

[9] = Cellular Toxicity (caspase-3) N2a (AID 665); conditions: N2a cells, luminescence; Potency: caspase-3 activation; series mostly up to 92.2 µM;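 note: compound exposure lasted 16 h at 37 °C before readout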
How it was run: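 Mouse N2a neuroblastoma cells (1500/well) were treated with compounds for 16 h at 37 °C, then caspase-3/7 activity was read by Caspase-Glo luminescence after 1 h at room temperature. Data were normalized to DMSO and 10 uM staurosporine; AC50 from Hill fits.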

[10] = Cellular Toxicity (caspase-3) Renal Proximal Tubule (AID 667); conditions: renal proximal tubule cells, primary cells freshly taken from rat, solvent-only wells 0%, staurosporine 100%; series mostly up to 91.7 µM;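 note: cells exposed to compound for 16 hours at 37 °C before detection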
How it was run: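 AC50 derived by standard Hill fit of concentration-response data, normalized between DMSO basal and 10 uM staurosporine as 100% stimulation. Cells: primary rat kidney proximal tubule, 16 h treatment at 37 °C.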

[11] = target: Cytochrome P450 3A4 (Homo sapiens) (UniProt P08684); experiment: qHTS Assay for Inhibitors and Substrates of Cytochrome P450 3A4 (AID 884); conditions: recombinant CYP3A4, Luciferin-PPXE luminescence; series mostly up to 57.1 µM; note: nearly all actives have a fitted effect of over 50% in size; note: potency is the fitted concentration of half-maximal effect
Cytochrome P450 3A4 (Homo sapiens), sequence (P08684 whole entry, looked up): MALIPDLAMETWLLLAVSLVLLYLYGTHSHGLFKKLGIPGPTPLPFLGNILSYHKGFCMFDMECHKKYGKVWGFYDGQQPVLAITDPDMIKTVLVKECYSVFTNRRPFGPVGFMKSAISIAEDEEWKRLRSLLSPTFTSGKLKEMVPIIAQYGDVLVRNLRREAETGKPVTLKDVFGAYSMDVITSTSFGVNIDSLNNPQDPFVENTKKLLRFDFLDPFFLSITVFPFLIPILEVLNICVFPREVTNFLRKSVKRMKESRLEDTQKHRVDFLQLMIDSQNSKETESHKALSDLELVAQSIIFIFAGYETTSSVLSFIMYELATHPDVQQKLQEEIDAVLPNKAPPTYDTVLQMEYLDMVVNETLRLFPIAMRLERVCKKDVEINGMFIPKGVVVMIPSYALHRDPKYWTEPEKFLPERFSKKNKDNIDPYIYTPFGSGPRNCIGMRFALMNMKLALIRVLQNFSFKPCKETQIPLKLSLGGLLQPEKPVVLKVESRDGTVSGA
How it was run: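 20 nM human CYP3A4 with 25 uM Luciferin-PPXE (at KM) in 200 mM KPO4, preincubated 10 min with compound; NADPH regeneration started a 60 min RT reaction. Luciferin detected by luminescence, normalized to 57 uM ketoconazole as full inhibition.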

[12] = target: Cytochrome P450 3A4 (Homo sapiens) (UniProt P08684); experiment: qHTS Assay for Activators of Cytochrome P450 3A4 (AID 885); conditions: recombinant CYP3A4, Luciferin-PPXE luminescence, 60 min; series mostly up to 57.1 µM; note: nearly all actives have a fitted effect of over 65% in size
How it was run: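 Human CYP3A4 (20 nM) with Luciferin-PPXE at 25 uM (its KM) in 200 mM KPO4; 10 min compound preincubation, then NADPH regeneration and 60 min reaction at RT. Luciferin read by luminescence; normalized to 57 uM ketoconazole full inhibition.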

[13] = target: Peroxisome proliferator-activated receptor alpha (Homo sapiens) (UniProt Q07869); experiment: qHTS assay for small molecule agonists of the peroxisome proliferator-activated receptor alpha (PPARalpha) signaling pathway (AID 651778); conditions: PathHunter PPARalpha complementation, chemiluminescence, 6 h; max response: active compounds read high
Peroxisome proliferator-activated receptor alpha (Homo sapiens), sequence (Q07869 whole entry, looked up, the tested form may be a part): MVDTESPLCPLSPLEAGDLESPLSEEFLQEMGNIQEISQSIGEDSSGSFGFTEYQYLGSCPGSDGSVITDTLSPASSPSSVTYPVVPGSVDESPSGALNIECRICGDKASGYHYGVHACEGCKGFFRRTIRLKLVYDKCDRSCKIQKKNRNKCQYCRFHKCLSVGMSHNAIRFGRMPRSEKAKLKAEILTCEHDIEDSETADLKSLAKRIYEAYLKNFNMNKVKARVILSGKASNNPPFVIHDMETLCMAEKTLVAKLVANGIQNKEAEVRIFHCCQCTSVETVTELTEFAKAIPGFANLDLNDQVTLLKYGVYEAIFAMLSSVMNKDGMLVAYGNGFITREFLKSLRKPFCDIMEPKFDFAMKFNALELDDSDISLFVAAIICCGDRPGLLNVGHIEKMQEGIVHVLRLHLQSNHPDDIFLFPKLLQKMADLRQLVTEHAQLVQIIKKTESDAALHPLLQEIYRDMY
How it was run: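 Enzyme-fragment complementation assay in which ligand-bound PPARalpha translocates and forms an active enzyme that generates chemiluminescence. Cells were plated overnight, exposed to compound for 6 hr at 37 C, and then given detection reagent for 60 min at room temperature.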

[14] = qHTS assay for cell viability of HEK293 cells (AID 743288); conditions: ATP luminescence (CellTiter-Glo), 18 h; max response: active compounds read low; note: nearly all actives have a fitted effect of over 50% in size
How it was run: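 HEK293 parental, 2,000 cells/well; ≥5 h pre-incubation 37 C; pintool compound addition; 18 h, 37 C; CellTiter-Glo 30 min RT; luminescence read.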

[15] = qHTS assay for cell viability of the p53RE-bla HCT-116 cell line (AID 743292); conditions: p53RE-bla HCT-116 viability, ATP luminescence, 16 h; series mostly up to 95 µM; note: nearly all actives have a fitted effect of over 55% in size
How it was run: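 Compound-exposed HCT-116 (p53RE-bla) cells, 4,000 per well, were kept 16 h at 37 C following a 5 h preincubation. Cell number was estimated from total ATP by CellTiter-Glo luminescence read after 30 min at room temperature.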

[16] = Cell Viability - BJ (AID 421; calls by dose curve;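 note: potency is the fitted concentration of half-maximal effect; cells exposed to compound for 40 hours at 37 °C before readout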); conditions: BJ fibroblast viability, qHTS
How it was run: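 Normal human BJ foreskin fibroblasts, 1500/well in complete medium, treated 40 hr at 37 °C. Cellular ATP by CellTiter-Glo luminescence; normalized to DMSO and 100 uM tamoxifen, AC50 from Hill fit.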

| Compound | Potency [1] | Potency [2] | activity change, negative = cytotoxicity [3] | Potency [4] | Potency [5] | Potency [6] | Potency [7] | caspase-3 activation [8] | Potency [9] | outcome [10] | Potency [11] | Potency [12] | max response [13] | max response [14] | Potency [15] | Potency [16] | Potency [3] |
| --- | --- | --- | --- | --- | --- | --- | --- | --- | --- | --- | --- | --- | --- | --- | --- | --- | --- |
| Cc1cc(Nc2ccc(O)cc2)ccc1N | > 92 µM | 87 µM (active) | -119% (active) | 6.31 µM (active) | inactive | inactive | inactive | 23.2% | inactive | inactive | 15.8 µM (active) | inactive | -7.64% | -27% | inactive | – | – |
| c1cc(OCC2CO2)cc(OCC2CO2)c1 (configuration not stated) | 34.7 µM (active) | 9.23 µM (active) | – | 0.251 µM (active) | 31.6 µM (active) | inactive | – | – | inactive | inactive | – | – | -3.13% and -3.49% | -14.2% | inactive | 27.4 µM (active) | 31.6 µM (active) |
| O=C(OCC(COC(=O)c1ccccc1)(COC(=O)c1ccccc1)COC(=O)c1ccccc1)c1ccccc1 | > 92 µM | > 92 µM | – | inactive | inactive | inactive | inactive | -0.308% | inactive | inactive | inactive | – | -8.1% | -3% | inactive | > 92 µM | inactive |
| c1ccc2c(c1)ccc1cc3c(ccc4ccccc43)cc12 | > 92 µM | > 92 µM | – | inactive | inactive | inactive | inactive | 0.415% | inactive | inactive | inactive | – | -1.24% | -4.73% | inactive | > 92 µM | inactive |
